An excerpt weighted towards active compounds, which were near 6.5% of everything screened.
HCMV antiviral: qHTS Assay for inhibitors of the human cytomegalovirus (HCMV) | HFF cells, HCMV-luciferase reporter, 72 h; hits give low values | activity change, negative = inhibition, % at 57.5 µM | 410,000 compounds, 4.5% hits; in the data active = activity change below about -60%; inconclusive = no clear call, values can overlap the other calls; inactive = above about -39%
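Steps: HFFs plated, 16 h 37C; compounds added; HCMV-luciferase added to MOI 1 PFU/cell; 72 h 37C; OneGlo reagent, 5 min room temperature; luminescence read, normalized to controls.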
Vaccinia mCherry: qHTS for Stage-Specific Inhibitors of Vaccinia Orthopoxvirus: mCherry Reporter Primary qHTS | 310,000 compounds, 0.63% hits | Potency, µM (doses to about 36.5 µM), hits mostly inhibitors | Vaccinia virus mCherry reporter infection, fluorescence; calls by dose curve; tested in A549 cells; note: nearly all actives have a fitted effect of over 35% in size
FMDV inh: High Throughput Screening for Foot and Mouth Disease Virus Antivirals. FMDV antiviral cell-based qHTS. Potency, µM (doses to about 57.9 µM), hits mostly inhibitors. AID 1159524, 2015. 410,000 compounds, 1.2% hits; calls by dose curve; tested in HEK293T cells; note: read-out not given here; nearly all actives have a fitted effect of over 45% in size
Marburg entry inh: qHTS for inhibitors of binding or entry into cells for Marburg Virus. Marburg virus pseudotyped entry inhibition, cell reporter. Potency, µM (doses to about 37.8 µM), hits mostly inhibitors. 300,000 compounds, 1.8% hits; calls by dose curve; tested in HEK293 cells
LASV entry inh: qHTS for Inhibitors of binding or entry into cells for Lassa Virus; Lassa virus pseudotype entry inhibition, cell reporter; Potency, µM (doses to about 37.9 µM), actives largely listed as inhibitors; 300,000 compounds, 1.2% hits; AID 540256, 2011; calls by dose curve; tested in HEK293 cells; note: nearly all actives have a fitted effect of over 50% in size
Vaccinia Venus: qHTS for Stage-Specific Inhibitors of Vaccinia Orthopoxvirus: Venus Reporter Primary qHTS; Vaccinia virus Venus reporter expression, fluorescence; Potency, µM (highest dose often 36.5 µM), actives largely listed as inhibitors; AID 720580, 2013; 330,000 compounds, 0.46% hits; calls by dose curve; tested in A549 cells; note: nearly all actives have a fitted effect of over 30% in size
A number is an active result; n = inactive; u = inconclusive; x = no result shown; + = active, no number; [ ] = dose if it differs, or a comment.

SMILES	HCMV antiviral	Vaccinia mCherry	FMDV inh	Marburg entry inh	LASV entry inh	Vaccinia Venus
CCCCc1nc(NCCNC(=O)c2ccco2)c(C#N)c2c1CSC(C)(C)C2	n	x	u	n	n	x
CC(C)(C)c1csc(NC(=O)c2cccnc2)n1	n	x	n	x	x	x
Cc1cc(N2CCN(S(=O)(=O)c3ccc(Cl)cc3)CC2)c2ccccc2n1	-87	u	x	u	16µM	u
CC(C)CC(N)c1csc(Nc2cnccn2)n1 (stereo unspecified)	n	11.2µM	n	x	x	10µM
Cc1ccc(-n2c(=O)c3ccc(C(=O)NCc4ccccc4Cl)cc3n(CC(=O)Nc3cccc(F)c3)c2=O)cc1	n	n	n	n	n	n
Cc1ccc(OCCSc2nc3ccc(NC(=O)c4ccco4)cc3s2)cc1	n	n	n	n	n	n
O=C(c1cc(-c2ccc(Br)cc2)n[nH]1)N1CCN(S(=O)(=O)c2ccc(Br)s2)CC1	+	n	u	x	u	n
O=C(Nc1nc(-c2ccccc2)cs1)c1ccc2c(=O)n3c(nc2c1)CCCCC3	-90	x	16µM	n	x	x
CC(=O)Nc1ccc2nc(NC(=O)COc3ccccc3Cl)sc2c1	n	n	n	u	n	n
CCc1cc(-c2nnn(CCC3COCCO3)c2CC)ccc1-c1cn(Cc2ccccc2)nn1 (stereo unspecified)	-83	u	u	x	x	u
COc1cc(-c2n[nH]c3ccnc(-c4cccc(C(F)(F)F)c4)c23)cc(OC)c1OC	n	x	x	x	x	x
O=C(NC1CCCc2c1cnn2-c1ccc(F)cc1F)c1ccccn1 (stereo unspecified)	n	n	n	u	n	n
CCCc1cc(=O)n2c(C(=O)Nc3ccc(OCC)cc3)c(C(=O)Nc3ccc(C)cc3)sc2n1	-83.7	n	n	n	u	n
Cc1ccc(C(=O)Nc2ccccc2C(=O)Nc2ccccn2)cc1Cl	n	n	n	13µM	n	n
COc1ccc(NC(=O)c2ccco2)cc1NC(=O)C(C)(C)Oc1ccc(Cl)cc1	n	n	44.7µM	u	u	n
CCN(CC)CCNC(=O)c1ccc(NC(=O)C2CCN(c3ncnc4sc(C)c(C)c34)CC2)cc1	-71.1	x	u	x	x	x
NC(=O)c1ccc(-c2nc(-c3ccc4c(c3)OCO4)c(-c3ccccn3)[nH]2)cc1	x	x	n	x	6.3µM	x
Cc1cc(=O)[nH]c2nnc(SCc3c(F)cccc3Cl)n12	n	n	n	x	n	n
CCOc1ccc(/C=C/c2nc(C#N)c(NC3CCCCC3)o2)cc1	u	n	n	n	n	n
CCc1cccc(C)c1NC(=O)C(CC)n1ncn2c(cc3cc(C)ccc32)c1=O (stereo unspecified)	n	n	n	n	n	n
O=S(=O)(c1cccc(Cl)c1)c1nnn2c1nc(NCc1ccc3c(c1)OCO3)c1sccc12	n	u	n	x	n	u
CC1(C)CC(=O)C2=C(C1)NC(SCC(=O)Nc1ccccc1)=C(C#N)C21CCCCC1	n	x	28µM	u	n	n
C=C(C)Cn1c(N2CCN(c3ccc(OC)cc3)CC2)nc2c1c(=O)n(C)c(=O)n2C	u	n	28µM	u	u	n
Cc1ccc(N/C(N)=N/c2nc(CSc3ccccn3)cc(=O)[nH]2)c(C)c1	-68.5	n	u	n	u	n
COc1ccc(N2CCN(c3ncnc4c3nc3n4CCCCC3)CC2)cc1	n	u	11µM	x	n	u
SMILES	HCMV antiviral	Vaccinia mCherry	FMDV inh	Marburg entry inh	LASV entry inh	Vaccinia Venus
CC(C)(C)c1ccc(-n2nc(C(N)=O)c(O)cc2=O)cc1	n	n	n	u	n	n
CCc1ccc2c(CN3CCN(Cc4ccccc4)CC3)cc(=O)oc2c1	n	n	n	n	n	n
CCCn1c(SCc2nc(-c3cc(OC)ccc3OC)no2)nnc1-c1ccc(Cl)cc1	n	n	u	n	n	n
Cc1ccc(Cn2c(=O)n(CCCCC(=O)NCCc3ccc(Cl)cc3)c(=O)c3ccccc32)cc1	n	n	n	u	n	n
Cc1ccc(S(=O)(=O)NCCSc2nnnn2-c2ccccc2)cc1	n	n	n	n	n	n
CCC(C)N1C(=O)/C(=C\c2cnc(N(C)C)nc2)C(=O)NC1=S (stereo unspecified)	n	n	22.4µM	u	n	n
CCOc1ccc(/C=C/c2nc(C#N)c(N3CCC(C)CC3)o2)cc1	n	u	u	u	u	n
CCOc1ccc(CC(=O)Nc2c(C(=O)c3ccc(F)cc3)oc3ccc(Cl)cc23)cc1OCC	n	n	n	u	n	n
CN(C)C(=O)c1cccc(-c2cccc(-c3nc(C(=O)NCc4ccccc4)cc4c3[C@@H](CCO)N(S(=O)C(C)(C)C)C4)c2)c1 (stereo partly specified)	-61	n	n	x	x	n
C[C@H]1[C@@H](NS(=O)(=O)c2ccc(Cl)cc2)CC[C@@]23CCCN2C(=O)CCC[C@@H]13	n	x	x	x	x	x
Cc1sc2ncnc(N3CCN(CCOc4ccc(Cl)cc4)CC3)c2c1C	-93	x	u	u	u	x
Cc1ccccc1Cn1c(CN2CCc3ccccc3C2)nc2c1c(=O)n(C)c(=O)n2C	n	n	x	u	u	n
CCCCN(Cc1ccco1)C(=O)C1CCCN(c2ncnc3c2nc2n3CCCCC2)C1 (stereo unspecified)	-93	u	n	u	u	n
COc1cc(C(=O)N2CCN(c3ccccn3)CC2)cc(OC)c1OC	n	u	n	n	n	n
O=C(COc1ccccc1)NC(=S)Nc1cccc(NC(=O)c2ccccc2Cl)c1	-64.1	n	n	n	n	n
Cc1ccc(S(=O)(=O)CCSc2nccn2C)cc1	n	n	n	n	n	n
CC1(c2ccccc2)CC(C)(C)N(C(=O)c2cccc(Cl)c2)c2ccccc21 (stereo unspecified)	-72	n	n	x	n	n
COC(=O)c1[nH]c2cc(OC)ccc2c1NC(=O)CN1CCN(c2cccc(C)c2)C(C)C1 (stereo unspecified)	n	u	u	16µM	u	u
Cc1nn(CCC(=O)NCc2ccc(Cl)cc2)c(=O)c2nn(-c3ccccc3)c(C)c12	n	n	u	x	n	n
CCn1ccnc1CN(C)Cc1cn(-c2ccccc2)nc1-c1ccc(OC)cc1F	u	n	n	10µM	u	n
O=C(CSc1nc2ccccc2n1Cc1cccc(Cl)c1)N1CCN(c2ccc(F)cc2)CC1	n	n	u	n	x	n
CN(C)C(CNc1ncnc2sc3c(c12)CCCCC3)c1ccco1 (stereo unspecified)	-67.5	n	u	u	n	n
C=CCN1[C@@H](C(C)C)COCCS1(=O)=O	x	n	x	x	x	n
NC(=S)N=Nc1c(O)[nH]c2ccc(F)cc12	n	5µM	n	n	n	3.5µM
